# High-throughput results: PubChem, National Center for Advancing Translational Sciences (NCATS)
# HEK293 tox: qHTS of GLP-1 Receptor Inverse Agonists: Cytotox Screen. 410,000 compounds, 0.13% hits. HEK293 cAMP-luciferase reporter cells, luminescence, 24 h. Potency, µM (doses to about 38.3 µM), inactives show at the top dose activity change, negative = inhibition, hits mostly inhibitors. AID 624418, 2012;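 also: loss of luciferase light is scored as toxicity; % is scaled to controls: 0 for no effect and ±100 for the full control effect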
#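 Step one: seed cells (200 cells/uL, DMEM with 10% Nu serum, 1% pen-strep). Step two: 12-hour incubation at 37 deg C. Step three: pin 23 nL compound, incubate 24 hr. Step four: add luciferase reagent, read luminescence 12 min later.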
# Mito fusion yeast: qHTS Assay for Small Molecule Inhibitors of Mitochondrial Division or Activators of Mitochondrial Fusion | AID 485298, 2010 | S. cerevisiae fusion-defective mutant growth rescue, CellTiterGlo 48 h | 320,000 compounds, 0.23% hits | Potency, µM (doses to about 46.1 µM), inactives show at the top dose growth rescue (activation), most hits filed as activators; also: % of control where 0% means no effect; nearly all actives have a fitted effect of over 45% in size
#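 Read-out: ATP-based luminescence (CellTiterGlo, 10 min ambient) reporting growth of fusion-defective ts yeast after 48 hours at 37C on glycerol/ethanol YPEG medium in the presence of compound.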
# GLP-1R agonist: qHTS of GLP-1 Receptor Agonists; 380,000 compounds, 0.007% hits; Potency, µM (titrated, usually from 45.6 µM), for inactives: at the highest dose activation, hits mostly activators; HEK293 GLP-1R CRE-luciferase, luminescence, 4-6 h; cells express a hypersensitive GLP-1R form; AID 624172, 2012; Glucagon-like peptide 1 receptor (Homo sapiens), P43220; also: % of control where 0% means no effect
# Target sequence (P43220 whole entry, looked up): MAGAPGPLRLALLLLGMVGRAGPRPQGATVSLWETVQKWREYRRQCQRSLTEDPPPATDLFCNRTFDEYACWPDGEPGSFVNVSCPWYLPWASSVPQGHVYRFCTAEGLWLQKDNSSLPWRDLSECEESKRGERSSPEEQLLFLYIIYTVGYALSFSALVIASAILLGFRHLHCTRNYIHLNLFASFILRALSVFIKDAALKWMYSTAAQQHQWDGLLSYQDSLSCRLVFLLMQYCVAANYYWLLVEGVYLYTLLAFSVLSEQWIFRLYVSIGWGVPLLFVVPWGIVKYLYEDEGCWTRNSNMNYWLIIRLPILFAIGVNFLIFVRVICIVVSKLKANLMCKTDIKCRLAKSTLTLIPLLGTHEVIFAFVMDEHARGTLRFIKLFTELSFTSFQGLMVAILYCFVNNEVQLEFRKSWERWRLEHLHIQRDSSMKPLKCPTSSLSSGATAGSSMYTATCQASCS
# BRCA1 expr act: qHTS Assay to Identify Small Molecule Activators of BRCA1 Expression; 380,000 compounds, 1.1% hits; AID 624202, 2012; Potency, µM (titrated, usually from 46.1 µM), for inactives: top-dose activation, actives largely listed as activators; MCF7-BRCA1-FFLuc reporter, luminescence, 48 h; response scale: scaled: vehicle 0%, 10 µM genistein 100%; also: nearly all actives have a fitted effect of over 80% in size
#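 Cells: MCF7-BRCA1-FFLuc, 2000/well. Exposure: 48 h, 37 °C, 5% CO2. Read: luminescence, 15 min post-substrate. Controls: genistein 10 microM (maximal activation), DMSO (neutral).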
# GLP1R inv ag: qHTS of GLP-1 Receptor Inverse Agonists (Inhibition Mode) | Glucagon-like peptide 1 receptor (Homo sapiens), P43220 | 410,000 compounds, 1.6% hits | AID 624417, 2012 | HEK293 GLP-1R CRE-luciferase, luminescence, 24 h; GLP-1R form is constitutively active | Potency, µM (doses to about 38.3 µM), for inactives: at the highest dose activity change, negative = inhibition, most hits filed as inhibitors; also: % is scaled to controls: 0 for no effect and ±100 for the full control effect; nearly all actives have a fitted effect of over 55% in size
#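 Constitutively active GLP-1R drives a cAMP-responsive luciferase in stably transfected HEK293 cells; test compounds are added after overnight (12 h) attachment and left 24 hr, and signal loss in luminescence marks inhibition.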
# Active calls of the source: *; i = inactive; ? = inconclusive; . = no result shown; [ ] = dose if it differs, or a comment. Only some compounds are listed: those with a hit (about 2.8% of all), similar ones and a draw of the others. Calls follow the shape of the dose curve; as a rule, active = well fitted curve in the direction sought with a large enough effect; inconclusive = small, poorly fitted or top-dose-only effect, or another doubt; inactive = no such curve, though single readings can be large; an effect the other way counts as inactive or inconclusive. Potency is read from the fitted curve at half-maximal effect.
SMILES,HEK293 tox,Mito fusion yeast,GLP-1R agonist,BRCA1 expr act,GLP1R inv ag
COc1cc(/C=N/N=C2/NC(=O)C(CC(=O)O)S2)ccc1OCc1ccc(Cl)cc1 (configuration not stated),-22%,9%,0%,4µM*,7%
N#CCC(=O)N/N=C\c1cc(Br)ccc1OC/C=C/c1ccccc1,4%,-1%,18%,8.9µM*,43%
Fc1ccccc1COc1ccc(C(=S)N2CCCC2)cc1,0%,-13%,13%,11µM*,?
COc1ccc(NC(=O)CC2CC3CCC2C3)cn1 (configuration not stated),1%,-1%,17%,13µM*,?
CC(C)Cn1c(-c2ccccc2)nc2ccccc2c1=O,-6%,0%,7%,-5%,2.8µM*
C/C(=C\C(=O)c1ccccc1)Nc1ccc(O)cc1,-14%,0%,25%,5µM*,46%
COc1ccc(C(=O)N2CCN(c3ccccc3)CC2)cc1S(=O)(=O)NC1CC1,9%,-1%,-4%,67%,7%
Cc1ccc(-c2noc(CSc3ccccc3)n2)cc1,-2%,-4%,5%,?,0%
COc1cc(NC(=O)C(C)C)ccc1NC(=O)c1cc2ccccc2o1,-3%,9%,6%,8.9µM*,-1%
COC(=O)N1N=C(c2ccccc2)CC1(O)C(F)(F)F (configuration not stated),28%,-1%,-2%,11µM*,6%
COc1cc(-c2nc3ccccn3c2NCc2ccccc2)ccc1SC1CCCCC1,-3%,-21%,4%,-11%,?
Cc1ccc(NC(=S)NC(=O)c2ccc(Br)o2)c(C)c1,-8%,6%,17%,4µM*,16%
O=C(NCCc1c[nH]c2ccccc12)c1ccc([N+](=O)[O-])cc1,2%,0%,3%,?,?
COc1ccc(NC(=O)c2coc(=O)c3ccccc23)cc1OC,30%,.,.,.,9%
CCOC(=O)N1CCN(CC(=O)Nc2c(C(=O)OC)[nH]c3cc(C)ccc23)CC1,-11%,3%,6%,-52%,8%
COc1c(C)cc(Br)cc1C(=O)Nc1cccc(NC(=O)c2ccco2)c1,-21%,20µM*,0%,-55%,?
C[C@H](OC(=O)N1CCN(C(c2ccccc2)c2ccccc2)CC1)[C@@H]1O[C@@]2(C)CCC[C@H]1O2,33%,21%,16%,-23%,10µM*
O=C(Cn1cc(/C=N/NC(=O)c2ccccc2Br)c2ccccc21)Nc1ccc(F)cc1,-15%,-11%,-1%,-41%,?
COC(=O)c1c(-c2ccccc2)csc1NC(=O)c1ccco1,4%,-2%,8%,5µM*,120%
N#Cc1c(F)cccc1N1CCN(Cc2ccc3c(c2)OCO3)CC1,-12%,19%,15%,-16%,11µM*
O=C(Nc1ccc(Cl)cc1)N1CCSc2ccccc21,9%,4%,-5%,3%,5%
COc1cc(N=Nc2ccccc2C(=O)O)ccc1O,-20%,-18%,-10%,-41%,31%
COc1ccc(C(F)(F)F)cc1N/C=C/c1nnnn1-c1ccc2ccccc2c1,10%,1%,0%,-17%,0%
Cc1ccc(N2CCN(S(=O)(=O)N3CCCCC3)CC2)cc1Cl,-3%,9%,20%,1%,24%
Cn1c(=O)c2c(-c3ccccc3F)c3c(nc2n(C)c1=O)-c1ccccc1C3O (configuration not stated),0%,2%,16%,-13%,-2%
SMILES,HEK293 tox,Mito fusion yeast,GLP-1R agonist,BRCA1 expr act,GLP1R inv ag
Cc1ccc2occ(CC(=O)Nc3ccc(S(=O)(=O)N4CCCC(C)C4)cc3)c2c1 (configuration not stated),0%,.,.,.,11µM*
COc1cccc(NC(=O)c2ccccc2NC(=O)c2ccncc2)c1,0%,.,17%,1%,8%
COC(=O)CSc1nnc(-c2ccncc2)n1N,2%,4%,-4%,7%,-11%
CCC1=NN(C(=O)c2ccc([N+](=O)[O-])cc2)C(O)(c2ccccc2)C1 (configuration not stated),?,-11%,11%,-35%,0.79µM*
O=C(Nc1nccs1)c1ccc(Br)cc1,2%,-7%,-5%,72%,19%
CC(=O)c1ccc(NC(=O)c2cccc(NC(=O)c3ccccc3)c2)cc1,-5%,0%,-1%,46%,12%
CN(c1nc2ccccc2nc1Cl)S(=O)(=O)c1ccccc1,-7%,3%,13%,-10%,10µM*
O=C(Nc1ccc2oc(Cc3ccc(Cl)cc3)nc2c1)c1cccnc1,-9%,10%,5%,-78%,?
CC(C)(C)n1ncc2c(=O)n(Cc3c(F)cccc3Cl)cnc21,-4%,-4%,12%,28%,2.5µM*
CCc1ccc(NC(=O)C2CCN(c3nn4c(=O)cc(C)nc4s3)CC2)cc1,0%,.,.,-26%,-10%
N#Cc1c(N2C(=O)Nc3ccccc3N2O)sc2c1CCCCCC2,-2%,-6%,3%,12%,-3%
CC(NC(=O)Nc1ccccc1C(F)(F)F)c1c(-n2cccc2)sc2c1CCCC2 (configuration not stated),7%,.,.,.,?
O=C(/C=C/c1ccc(F)cc1)NCc1cccs1,-4%,4%,8%,14µM*,5%
Cc1ccc(NC(=O)/C(C#N)=C/c2cc(C)n(-c3ccc(Br)cc3)c2C)cc1C,-16%,.,.,.,?
COc1ccc(NC(=O)COc2coc(CN3CCc4ccccc43)cc2=O)cc1,3%,0%,-14%,-1%,14%
O=C(CNS(=O)(=O)c1ccccc1)N1CCc2ccccc2C1,5%,2%,1%,11µM*,10%
CC(C)C[C@@H]1CN=C(N)N1C[C@@H]1CCCN1C[C@@H](C(C)C)N1C[C@@H](Cc2ccccc2)N(CCc2ccc(Cl)c(Cl)c2)C1=N,-8%,.,3%,16%,-1%
COc1ccc(C(=O)NC(=O)Nc2ncccc2C)cc1,8%,-1%,-2%,2.8µM*,3%
